# Measured values from PubChem BioAssay AID1159580 (chemical genetic matrix, 2015).
# The whole screen tested about 5,500 compounds, of which about 2,000 (36%) were called active. Roughly 18% stayed inconclusive and do not appear here. The list shows a part of the results. Values without a mark were called inactive. Rule as the data show it: active = normalized growth mostly below about 0.91 (no sharp cut-off); inconclusive = no clear call, values can overlap the other calls; inactive = mostly above about 0.92.
# Test: chemical genetic growth profiling, strain panel (AID 1159580);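 also: tested at 20 µM; growth read once vehicle control cultures reached saturation at 30 °C; 1 = growth at the plate median or of vehicle wells; lower values mean less growth of the strain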
# Conditions: S. cerevisiae deletion strains, growth OD
# [1] = locus YJR075W, strain HOC1, stronger effect = lower value
# [2] = locus YMR263W, strain SAP30, stronger effect = lower value
# [3] = locus YNL153C, strain GIM3, stronger effect = lower value
# [4] = locus YNL322C, strain KRE1, stronger effect = lower value
# [5] = locus YPL241C, strain CIN2, stronger effect = lower value
# [6] = locus YHR030C, strain SLT2, stronger effect = lower value
# [7] = locus YBR229C, strain ROT2, stronger effect = lower value
# [8] = locus YDL101C, strain DUN1, stronger effect = lower value
# [9] = locus YDL134C, strain PPH21, stronger effect = lower value
# [10] = locus YDR150W, strain NUM1, stronger effect = lower value
# [11] = locus YEL061C, strain CIN8, stronger effect = lower value
# [12] = locus YGR078C, strain PAC10, stronger effect = lower value
# [13] = locus YHR087W, strain rtc3, stronger effect = lower value
# [14] = locus YJR043C, strain POL32, stronger effect = lower value
# [15] = locus YLR039C, strain RIC1, stronger effect = lower value
# [16] = locus YLR058C, strain SHM2 (second series), stronger effect = lower value
# [17] = locus YLR085C, strain ARP6, stronger effect = lower value
# [18] = locus YLR262C, strain YPT6, stronger effect = lower value
# [19] = locus YML094W, strain GIM5, stronger effect = lower value
# [20] = locus YMR219W, strain ESC1, stronger effect = lower value
# [21] = locus YNL298W, strain CLA4 (second series), stronger effect = lower value
# [22] = locus YNR030W, strain Alg12, stronger effect = lower value
# [23] = locus YPL055C, strain LGE1, stronger effect = lower value
# [24] = locus YPR135W, strain CTF4, stronger effect = lower value
smiles,measurement,setting,value
C[C@@H]1O[C@H](C[N+](C)(C)C)CS1,normalized growth,"locus YAL040C, strain CLN3, stronger effect = lower value",1.02
same,normalized growth,"locus YCL061C, strain MRC1 (second series), stronger effect = lower value",1.01
same,normalized growth,"locus YDR363W, strain ESC2, stronger effect = lower value",1.03
same,normalized growth,"locus YER002W, strain NOP16, stronger effect = lower value",0.997
same,normalized growth,[1],1.02
same,normalized growth,[2],1.01
same,normalized growth,[3],1.01
same,normalized growth,"locus YNL175C, strain NOP13, stronger effect = lower value",1.01
same,normalized growth,"locus YNL197C, strain WHI3, stronger effect = lower value",1.01
same,normalized growth,"locus YNL224C, strain SQS1, stronger effect = lower value",0.993
same,normalized growth,[4],1.02
same,normalized growth,"locus YOR083W, strain WHI5 (second series), stronger effect = lower value",1.05
same,normalized growth,[5],1.01
CC(C)(CO)[C@@H](O)C(=O)NCCCO,normalized growth,[6],1.09
same,normalized growth,"locus YHR079C, strain IRE1, stronger effect = lower value",0.97
same,normalized growth,"locus YJL095W, strain BCK1, stronger effect = lower value",1.01
same,normalized growth,"locus YJR066W, strain TOR1, stronger effect = lower value",0.936
same,normalized growth,"locus YLR113W, strain HOG1, stronger effect = lower value",0.968
same,normalized growth,"locus YNL183C, strain NPR1, stronger effect = lower value",0.932
same,normalized growth,"locus YOR231W, strain MKK1, stronger effect = lower value",0.998
same,normalized growth,"locus YPL256C, strain CLN2, stronger effect = lower value",0.988
c1ccc(-c2cc3c(nn2)CCc2nonc2-3)cc1,normalized growth,"locus YAL013W, strain DEP1, stronger effect = lower value",0.979
same,normalized growth,[7],0.984
same,normalized growth,[8],0.992
same,normalized growth,[9],0.985
same,normalized growth,[10],1.01
same,normalized growth,[11],0.985
same,normalized growth,[12],0.992
same,normalized growth,[6],0.784
same,normalized growth,[13],1.01
same,normalized growth,"locus YJL187C, strain SWE1, stronger effect = lower value",0.975
same,normalized growth,[14],0.984
same,normalized growth,[1],0.966
same,normalized growth,[15],1.04
same,normalized growth,[16],0.978
same,normalized growth,[17],0.886
same,normalized growth,[18],1.02
same,normalized growth,[19],1.04
same,normalized growth,[20],0.985
same,normalized growth,[2],0.958
same,normalized growth,[3],0.99
same,normalized growth,[21],0.965
same,normalized growth,[4],0.987
same,normalized growth,[22],0.986
same,normalized growth,[23],1.09
same,normalized growth,[5],0.988
same,normalized growth,[24],0.988
c1ccc(-c2cc3c(ccc4nonc43)nn2)cc1,normalized growth,[7],0.957
same,normalized growth,[8],0.933
same,normalized growth,[9],0.991
same,normalized growth,[10],0.922
same,normalized growth,[11],0.947
same,normalized growth,[12],0.973
same,normalized growth,[6],0.604 (active)
same,normalized growth,[13],0.971
same,normalized growth,[14],0.76 (active)
same,normalized growth,[1],0.97
same,normalized growth,[15],0.96
same,normalized growth,[16],0.977
same,normalized growth,[17],0.878
same,normalized growth,[18],0.988
same,normalized growth,[19],0.935
same,normalized growth,[20],0.981
same,normalized growth,[2],0.923
same,normalized growth,[3],0.955
same,normalized growth,[21],0.945
same,normalized growth,[4],0.988
same,normalized growth,[22],0.905
same,normalized growth,"locus YOL006C, strain TOP1, stronger effect = lower value",0.734
same,normalized growth,[23],0.82 (active)
same,normalized growth,[5],0.89
same,normalized growth,[24],0.764
